The results in this text go back to PubChem BioAssay (EPA / NIEHS).

One may read the AC50 as the concentration at which the activity in the assay is half-maximal.

Records with an inconclusive call do not appear. Active and inactive are the calls of the source. How the source made its calls: active means hit-call score of the fitted dose curve at least 0.9, where 1 is the maximum; inconclusive means response in the unintended direction; inactive means score below 0.9.

Read-out in the test: xenobiotic metabolism (CYP1A2), CYP1A2 (gene 1544)
Nature of the test: CLD_CYP1A2_24hr: CellzDirect (CLD) Gene Expression Assay for xenobiotic metabolism (CYP1A2) at 24 hours (AID 2283683). As to the method: CLD_24hr is a cell-based, multiplexed-readout assay that uses hepatocyte, a human liver primary cell, with measurements taken at 24 hours after chemical dosing in a 96-well plate.CLD_CYP1A2_24hr is one of 16 assay component(s) measured or calculated from the CLD_24hr assay. It is designed to make measurements of mRNA induction, a form of inducible reporter, as detected with chemiluminescence signals by Quantitative Nuclease Protection Assay (qNPA) technology.Data from the assay component CLD_CYP1A2_24hr was analyzed at the endpoint, CLD_CYP1A2_24hr, in the positive analysis fitting direction relative to DMSO as the negative control and baseline of activity. Using a type of inducible reporter, gain-of-signal activity can be used to understand changes in the reporter gene as they relate to the gene CYP1A2. Furthermore, this assay endpoint can be referred to as a primary readout. To generalize the intended target to other relatable targets, this assay endpoint is annotated to the cyp intended target family, where subfamily is xenobiotic metabolism.
Human hepatocyte cultures were treated daily for two consecutive days with fresh dosing solutions containing appropriate concentrations of the 320 ToxCast chemicals (chemical identities were blinded to CellzDirect and other ToxCast collaborators), vehicle control (0.2% DMSO), and positive control inducers as summarized in Table 1. Due to the large number of treatment groups and chemicals examined, the ToxCast chemicals were divided into two groups (spanning two independent cultures of hepatocytes from separate donor preparations (Hu778: ToxCast plates 1 and 2; Hu776: ToxCast plates 3 and 4). Each preparation of human hepatocyte cultures was treated with respective vehicle control, medium only control, set of six positive controls/reference chemicals for the five hepatic receptor pathways, and a subset of eight of the ToxCast chemicals (indoxacarb, pyrithiobac-sodium, norflurazon, cyhalofop-butyl, methomyl, thiram, acetochlor, and propiconazole). These replicate data, coupled with internal replicates designed within the blinded ToxCast chemical library, provided additional data to evaluate interindividual differences between hepatocyte preparations and their potential impact on chemical profiles.Cell morphology and integrity were evaluated using phase-contrast microscopy as an indicator of hepatocyte cell health (Tyson & Green, 1987). Cultures for each treatment group (i.e., media, vehicle [0.2% DMSO], positive control inducers [multiple concentrations], and the ToxCast chemicals [multiple concentrations]) were observed and cell morphology was assessed relative to vehicle control cultures at each harvest time point (0, 6, 24, or 48 h). […] Images were evaluated at the conclusion of the study to assess changes in cell integrity and account for the effects of chemical exposure on uncharacteristic changes in concentration-dependent gene expression profiles. The results from these determinations of apparent cytotoxicity were annotated (yes/no) alongside the corresponding qNPA data for reference.At the conclusion of each treatment period, hepatocyte cultures (96-well) were washed with 1 volume of HBSS, lysed by addition of 25 ul ArrayPlate lysis buffer (HTG, Tucson, AZ), and 70 ul/well of Denaturation Oil, denatured by incubation at 95C for 10 min, and frozen at approximately -70C until analysis by nuclease protection assay (qNPA) (Roberts et al., 2007). For qNPA analysis, cell lysates were thawed at 50C for approximately 30 min, qNPA probes were added, and samples were incubated at 95C for 10 min to begin the detection process by denaturing the target RNA, dissociating the duplexes and secondary structure hybridization. At the conclusion of the hybridization period, S1 nuclease reagent was added to each sample to digest all nonprotected nucleotides at 50C for 60-90 min. […]
With `O=C(Nc1ccc([N+](=O)[O-])cc1Cl)c1cc(Cl)ccc1O`, the AC50 was 3.97 µM (active).

For `CCN(CC)C(=O)c1cccc(C)c1`, the outcome was inactive.

For the molecule `CCOC(=O)C(C)Oc1ccc(Oc2nc3ccc(Cl)cc3o2)cc1` (stereo not given), the call was inactive.

Turning to `CCCCOC(=O)[C@@H](C)Oc1ccc(Oc2ccc(C(F)(F)F)cn2)cc1`, the AC50 is 20 µM (active).

Turning to `c1ccc2[nH]c(-c3cscn3)nc2c1`, the AC50 is 0.345 µM (active).

Take `S=C(S)NCCNC(=S)S.[Mn+2].[S-]C([S-])=NCCN=C([S-])[S-].[Zn+2]`: the call was inactive.

For `CC(C)(C)[C@@H](O)[C@@H](Cc1ccc(Cl)cc1)n1cncn1`, the molecule was classed as inactive.

Consider `CCN(Cc1c(F)cccc1Cl)c1c([N+](=O)[O-])cc(C(F)(F)F)cc1[N+](=O)[O-]`, for which the AC50 was 0.418 µM (active).

Turning to `OB(O)O`, the molecule was classed as inactive.

With `CCCCCCC(C)OC(=O)COc1nc(F)c(Cl)c(N)c1Cl` (stereo not given), the result was inactive.

`Oc1ccc(C(c2ccc(O)cc2)C(Cl)(Cl)Cl)cc1`: the outcome was inactive.

`CCCCC(CC)COC(=O)c1ccccc1C(=O)O` (stereo not given): the call was inactive.

Take `CCOC(=O)[C@H](C)Oc1ccc(Oc2nc3ccc(Cl)cc3o2)cc1`: the result was inactive.

As to `N#CSCSc1nc2ccccc2s1`, the half-maximal activity concentration (AC50) was 7.18 µM (active).

For the molecule `COC(=O)c1ccc(CNS(C)(=O)=O)cc1S(=O)(=O)NC(=O)Nc1nc(OC)cc(OC)n1`, the call was inactive.

With `COc1nc(C)nc(NC(=O)NS(=O)(=O)c2ccccc2OCCCl)n1`, the outcome was inactive.

As to `COC(=O)c1ccc(I)cc1S(=O)(=O)NC(=O)Nc1nc(C)nc(OC)n1`, the molecule was classed as inactive.

Take `COC(=O)c1ccccc1C(=O)O`: the molecule was called inactive.

`CCSC(=O)N(CC(C)C)CC(C)C`: the molecule was called inactive.

Turning to `CCOC(=O)NCCOc1ccc(Oc2ccccc2)cc1`, the result was inactive.

Regarding `COC(=O)c1ccccc1S(=O)(=O)NC(=O)Nc1nc(OC(F)F)cc(OC(F)F)n1`, the AC50 was 0.233 µM (active).

Consider `CSC(=O)c1cccc2nnsc12`, for which the AC50 is 20 µM (active).

As to `CCCN(CCC)c1c([N+](=O)[O-])cc(C(F)(F)F)c(N)c1[N+](=O)[O-]`, the AC50 was 2.34 µM (active).

Turning to `COC(=O)c1c(Cl)nn(C)c1S(=O)(=O)NC(=O)Nc1nc(OC)cc(OC)n1`, the AC50 was 0.797 µM (active).

On to `CCNc1nc(N)nc(Cl)n1`, for which the molecule was called inactive.

As to `CCCCC(CC)CN1C(=O)C2C3C=CC(C3)C2C1=O` (stereo not given), the AC50 was 7.81 µM (active).

Regarding `CC1(C)C(C=C(Cl)Cl)C1C(=O)OCc1cccc(Oc2ccccc2)c1` (stereo not given), the molecule was called inactive.

For `CCCCCOC(=O)COc1cc(N2C(=O)C3=C(CCCC3)C2=O)c(F)cc1Cl`, the call was inactive.

For the molecule `CCCN(CCC)C(=O)SCC`, the molecule was called inactive.

With `c1ccc(Nc2ccccc2)cc1`, the AC50 is 6.41 µM (active).

As to `COc1c(Cl)ccc(Cl)c1C(=O)O`, the molecule was classed as inactive.

On to `O=C(O)C1(C(=O)Nc2ccc(Cl)cc2Cl)CC1`, for which the AC50 is 20 µM (active).

For `CCOC(=O)C(C)Oc1ccc(Oc2cnc3cc(Cl)ccc3n2)cc1` (stereo not given), the molecule was classed as inactive.

With `CCC(C)OC(=O)N1CCCCC1CCO` (stereo not given), the molecule was called inactive.

Regarding `CCCCOCCOCCOCc1cc2c(cc1CCC)OCO2`, the AC50 is 0.858 µM (active).

For `Cc1nn(C)c(Oc2ccccc2)c1C=NOCc1ccc(C(=O)OC(C)(C)C)cc1`, the AC50 is 37.4 µM (active).

Regarding `S=C([S-])NCCNC(=S)[S-].[Mn+2]`, the call was inactive.

`COC(=O)c1cccc(C)c1S(=O)(=O)NC(=O)Nc1nc(OCC(F)(F)F)nc(N(C)C)n1`: the AC50 is 6.03 µM (active).

Consider `CN(C)C(=O)Nc1ccc(Cl)c(Cl)c1`, for which the concentration at half-maximal activity (AC50) was 4.42 µM (active).

`C#CCOC(=O)[C@@H](C)Oc1ccc(Oc2ncc(Cl)cc2F)cc1`: the outcome was inactive.
